Hits are enriched below; roughly 5.4% of the tested compounds scored in any of these assays.
Gal4-VP16 FLuc = counter-screen for ROR gamma inhibitors: Gal4-VP16 reporter. Drosophila S2 Gal4-VP16 UAS-luciferase, luminescence, 20 h. Potency, µM (doses to about 53.6 µM), for inactives: at the highest dose activity, negative = inhibition, actives largely listed as inhibitors. 310,000 tested, 3.5% active. AID 2546;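 also: Gal4-VP16 expression switched on by copper sulfate through the metallothionein promoter; potency is read from the fitted curve at half-maximal effect; % is scaled to controls: 0 for no effect and ±100 for the full control effect; nearly all actives have a fitted effect of over 50% in size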
Six1-Eya2 blk = blocks human Six1 binding to Eya2; activity change, % (no concentration beside the values); Q15475+O00167; AID 651725; 360,000 tested, 0.56% active; AlphaScreen GST-Six1/His-Eya2 binding, biochemical; stronger effect = lower value; in the data active = activity change below about -65%; inconclusive = mostly about -30% to -63%; also: % is scaled to controls: 0 for no effect and ±100 for the full control effect
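Homogeneous AlphaScreen proximity assay pairing GST-Six1 with His-tagged Eya2 (added as 5X mix: 250 nM and 500 nM) in 50 mM Tris pH 8.0, 300 mM NaCl, 1 mM TCEP. Glutathione donor and nickel acceptor beads; 1 h, 37 °C, dark.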
p53 reactivator = mutant p53 re-activation in reporter cells; H1299 p53-A138V BP100-luciferase reporter, luminescence, 24 h; Potency, µM (highest dose often 92.2 µM), inactives show top-dose activity change, positive = activation, usual class: activators; 320,000 tested, 0.063% active; AID 504706; also: potency is read from the fitted curve at half-maximal effect; % of control where 0% means no effect; nearly all actives have a fitted effect of over 45% in size
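H1299 (p53-null), stable ts p53-A138V + BP100-Luc; 1000 cells/well, Opti-MEM/10% FBS; cpd 4 pt, 1:5; 24 h, 37 deg C, 5% CO2; detection reagent 10 min RT; luminescence.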
CtBP-E1A blk = blocks the CtBP interaction with E1A | AlphaScreen GST-E1A/His-CtBP binding, 1536-well; stronger effect = lower value | activity change, % (concentration not given with the values) | 340,000 tested, 0.49% active; in the data active = activity change below about -65%; inconclusive = mostly about -30% to -63%; also: % is scaled to controls: 0 for no effect and ±100 for the full control effect
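Homogeneous bead-based format: GST-tagged E1A captured on glutathione donor beads, His-tagged CtBP on nickel acceptor beads; compounds precede bead addition by 2 h at 37 °C.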
RORgamma inh = blocks mouse ROR gamma transcriptional activity; Drosophila S2 Gal4-RORgamma UAS-luciferase reporter, 20 h; Potency, µM (top dose mostly 53.6 µM), for inactives: at the top dose activity change, negative = inhibition, most hits filed as inhibitors; 310,000 tested, 5.4% active; also: potency is read from the fitted curve at half-maximal effect; % is scaled to controls: 0 for no effect and ±100 for the full control effect; nearly all actives have a fitted effect of over 60% in size
Target sequence (P51450 whole entry, looked up, the tested form may be a part): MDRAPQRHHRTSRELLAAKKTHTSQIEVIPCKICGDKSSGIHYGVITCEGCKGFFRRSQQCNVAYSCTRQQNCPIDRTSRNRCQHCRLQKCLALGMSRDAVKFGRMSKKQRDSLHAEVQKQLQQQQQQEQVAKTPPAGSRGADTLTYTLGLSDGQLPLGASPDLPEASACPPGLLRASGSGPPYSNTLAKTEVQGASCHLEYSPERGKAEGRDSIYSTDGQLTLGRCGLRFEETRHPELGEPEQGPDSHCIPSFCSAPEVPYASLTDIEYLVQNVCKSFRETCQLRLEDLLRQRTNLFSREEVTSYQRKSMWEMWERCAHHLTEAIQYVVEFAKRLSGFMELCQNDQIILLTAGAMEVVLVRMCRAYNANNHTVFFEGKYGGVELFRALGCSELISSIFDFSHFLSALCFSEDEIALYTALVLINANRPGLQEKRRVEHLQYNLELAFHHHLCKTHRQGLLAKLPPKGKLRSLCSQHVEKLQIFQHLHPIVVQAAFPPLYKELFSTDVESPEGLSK
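Drosophila S2 cells stably expressing Gal4-DBD/mouse RORγ fusion under metallothionein promoter plus UAS-luciferase; compound 1 h, then 700 uM CuSO4 induction for 20 h at ambient temperature; inhibition read as reduced luminescence.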
Active calls of the source: *; ? = inconclusive; . = no result given; [ ] = dose if it differs, or a comment. Unless noted, calls follow the shape of the dose curve; as a rule, active = well fitted curve in the direction sought with a large enough effect; inconclusive = small, poorly fitted or top-dose-only effect, or another doubt; inactive = no such curve, though single readings can be large; an effect the other way counts as inactive or inconclusive.

SMILES	Gal4-VP16 FLuc	Six1-Eya2 blk	p53 reactivator	CtBP-E1A blk	RORgamma inh
C=C1c2cccc(O)c2C(O)=C2C(=O)[C@@]3(O)C(O)=C(C(N)=O)C(=O)[C@@H](N(C)C)[C@@H]3[C@@H](O)[C@H]12	-6.2%[17 µM]	.	.	.	19.9%[2.98 µM]
CCOc1ccc(NC(=S)N(Cc2ccc(Cl)cc2)Cc2ccco2)cc1	?	-4.7	0.5%	-2.2	12.6µM*
C/C(=N\NC(=O)C1CC1)c1ccccc1O	6.31µM*	-22.3	-0.3%	-2.9	1µM*
CCn1ncc(C2=NOC(C(=O)Nc3ccc4c(c3)OCO4)C2)c1C (configuration not stated)	15.8µM*	0.2	-0.9%	1.8	14.0%
CCOC(=O)c1c(NC(=O)CSc2nc3ccccc3o2)sc(C(C)=O)c1C	?	-8.2	13.0%	1.7	12.6µM*
CN(C)S(=O)(=O)c1cccc(-c2cn3cc(Cl)ccc3n2)c1	?	-6.4	3.2%	-2.5	12.3%
CCc1cc2c(nc1CC)CCN(CC/C(C)=N/OCC[C@@H]1C=C[C@H](OC(C)=O)[C@H](COC(C)=O)O1)C2	-5.6%[10 µM]	.	.	.	-2.9%[10 µM]
Cc1cc(C(=O)N/N=C/c2ccccn2)n[nH]1	6.7%	-8.1	23.2%	.	-23.2%
c1ccc(CCSc2nccn2-c2ccccc2)cc1	-6.3%	-24.1	?	-15.8	10µM*
O=C(Nc1nc2ccccc2n1CCOc1ccc(Cl)cc1)c1ccco1	2.51µM*	-1.1	1.7%	0.8	1.41µM*
Cn1cnc([N+](=O)[O-])c1S(=O)(=O)Oc1ccccc1	.	-2.4	.	-0.4	.
Cc1cc(C)c(C(N)=O)c(Nc2cccc3ccccc23)n1	?	-4.1	-2.7%	3.1	2.82µM*
CCOc1ccc(NC(=S)NC(=O)C2CCCC2)cc1	6.31µM*	-6.7	15.9%	-5.2	1.12µM*
Cc1ccc(-c2nc3cccnc3s2)cc1NC(=O)C1c2ccccc2Oc2ccccc21	11.2µM*	2.6	26.2%	4.0	12.6µM*
O=c1c(C=Nc2ccc(Cl)cc2)c[nH]n1-c1cccc(Cl)n1	-6.9%	0.3	12.6%	-6.8	-11.9%
Cc1oc(-c2ccccc2Cl)nc1CSCC(=O)O	7.94µM*	9.8	-9.4%	-2.2	-126.5%
Cc1ccc(NC(=S)Nc2ccc(OC(F)F)c(Cl)c2)cc1Cl	?	0.0	13.1%	-0.5	12.6µM*
Cn1c(CSCCOc2ccccc2)n[nH]c1=S	?	6.2	0.8%	6.7	1µM*
O=C(Nc1cccc(C(=O)O)c1)/C(=C\c1cccc([N+](=O)[O-])c1)NC(=O)c1ccc(Br)cc1	.	-2.7	.	8.5	.
COc1ccc(/C=C/C(=O)NC(=S)N2CCN(c3ccccn3)CC2)cc1	12.6µM*	-21.2	5.9%	?	2.51µM*
Cc1ccc(O)c(C=Nc2ccc3[nH]ncc3c2)c1	?	-4.4	1.2%	0.5	-7.3%
Cc1ccc(C(=O)Nc2cccc3ccccc23)cc1	-6.0%	5.3	8.8%	.	0.4%
COC(=O)NC(c1cccc(F)c1)[C@]1(C(C)=O)CCCC1=O (some centres not stated)	-5.4%[10 µM]	.	.	.	9.7%[10 µM]
Cc1nc2ncccn2c1-c1csc(Nc2ccc(O)cc2)n1	22.1%	-87.2*	-3.8%	-90.0*	-41.5%
Cc1ccc(NC(=S)Nc2cc(-c3ccccc3)[nH]n2)cc1Cl	2.24µM*	-7.2	1.6%	0.0	0.794µM*
SMILES	Gal4-VP16 FLuc	Six1-Eya2 blk	p53 reactivator	CtBP-E1A blk	RORgamma inh
O=[N+]([O-])C(=C1Nc2ccccc2N1)C(Cl)=C(Cl)Cl	?	-11.9	16.9%	0.0	11.2µM*
COc1ccc2nc3cccc(OC)c3nc2c1	?	-9.9	7.7%	-0.2	?
COc1cc(CNCCc2ccccc2)cc(Br)c1OCC(=O)Nc1ccccc1C	3.5%	-10.6	-3.4%	.	?
OCCCn1c(-c2ccccc2)n[nH]c1=S	-9.0%	7.3	18.8%	5.7	-44.6%
Cc1ccc(N2C(S)=C(C#N)C(=O)NC2c2ccco2)cc1 (configuration not stated)	-9.7%	-1.8	14.4%	-5.6	15.8µM*
Cc1ccc2nc(C(=O)N3CCc4c([nH]c5ccccc45)C3c3ccccn3)cn2c1 (configuration not stated)	-0.8%	-10.3	1.8%	-13.8	-10.5%
CC(=O)Oc1ccc(-c2csc(Nc3cccc(C)n3)n2)cc1	10µM*	21.6	?	10.8	3.16µM*
Cc1ccc(NC(=S)N=Nc2c(O)n(C)c3ccc(S(=O)(=O)N4CCOCC4)cc23)cc1C	3.16µM*	-0.4	6.9%	-8.4	0.708µM*

Assay outcomes deposited in PubChem BioAssay by National Center for Advancing Translational Sciences (NCATS).
